Test [1] in a line: Inducers of the Endoplasmic Reticulum Stress Response (ERSR) in human glioma: Validation (AID 504836). Also: 0% is about no effect. The method in brief: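 ERSR induction read as luciferase luminescence (Bright-Glo, 10 min at room temperature) in stably transfected human U87-MG glioma cells exposed to compounds for 16 h, using GRP78 as sensor.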
A short description of test [2]: qHTS for Inhibitors of the Functional Ribonucleoprotein Complex (vRNP) of Lassa (LASV) Arenavirus: LASV Primary Screen - GLuc reporter signal (AID 1347082; calls by dose curve; tested in HEK293 reporter line; also: % is scaled to controls: 0 for no effect and ±100 for the full control effect; nearly all actives have a fitted effect of over 60% in size).
Test [3] is described as follows: qHTS for Inhibitors of the Functional Ribonucleoprotein Complex (vRNP) of Lassa (LASV) Arenavirus: Viability assay - alamar blue signal for LASV Primary Screen (AID 1347083; calls by dose curve; tested in HEK293 reporter line; also: % is scaled to controls: 0 for no effect and ±100 for the full control effect; nearly all actives have a fitted effect of over 80% in size). (In general: In qHTS, concentration-response curves come from the screen itself.)
A short description of test [4]: qHTS for Inhibitors of the Functional Ribonucleoprotein Complex (vRNP) of Lymphocytic Choriomeningitis Arenaviruses (LCMV): Viability assay - alamar blue signal for LCMV Primary Screen (AID 1347085; calls by dose curve; tested in HEK293 reporter line; also: % is scaled to controls: 0 for no effect and ±100 for the full control effect; nearly all actives have a fitted effect of over 80% in size).
For test [5], the target named is Nucleoprotein (Lymphocytic choriomeningitis virus (strain Armstrong)) (UniProt P09992). Briefly: qHTS for Inhibitors of the Functional Ribonucleoprotein Complex (vRNP) of Lymphocytic Choriomeningitis Arenaviruses (LCMV): LCMV Primary Screen - GLuc reporter signal (AID 1347086; calls by dose curve; also: % is scaled to controls: 0 for no effect and ±100 for the full control effect; nearly all actives have a fitted effect of over 70% in size).
Chain of Nucleoprotein (Lymphocytic choriomeningitis virus (strain Armstrong)) (P09992 whole entry, looked up): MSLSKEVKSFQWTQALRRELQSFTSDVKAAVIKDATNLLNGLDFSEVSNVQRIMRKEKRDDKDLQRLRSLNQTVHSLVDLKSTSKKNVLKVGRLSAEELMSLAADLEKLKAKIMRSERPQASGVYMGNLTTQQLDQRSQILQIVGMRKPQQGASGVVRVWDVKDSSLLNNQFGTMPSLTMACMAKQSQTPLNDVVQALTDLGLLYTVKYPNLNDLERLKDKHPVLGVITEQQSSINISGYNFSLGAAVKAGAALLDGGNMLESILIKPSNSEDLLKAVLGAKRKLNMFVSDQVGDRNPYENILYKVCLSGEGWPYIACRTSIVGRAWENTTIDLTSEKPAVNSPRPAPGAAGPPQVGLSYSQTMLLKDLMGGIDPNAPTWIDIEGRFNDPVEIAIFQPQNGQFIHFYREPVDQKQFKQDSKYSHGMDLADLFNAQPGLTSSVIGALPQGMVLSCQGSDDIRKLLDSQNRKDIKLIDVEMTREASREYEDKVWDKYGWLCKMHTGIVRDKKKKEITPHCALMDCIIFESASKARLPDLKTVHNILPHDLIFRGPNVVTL
The target in test [6] is Alpha-galactosidase (Coffea arabica) (UniProt Q42656). Briefly: Counterscreen for Glucocerebrosidase Inhibitors: qHTS Assay for Coffee Bean alpha-Galactosidase at pH 5.9 (AID 998).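 Also: plate controls were uninhibited enzyme for no effect and no-enzyme basal signal for full effect.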 The method in brief: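 Compounds were titrated from 0.7 nM to 77 uM against green coffee bean alpha-galactosidase (2 nM) using 80 uM fluorogenic 4-methylumbelliferyl substrate. After 20 min at room temperature, reactions were stopped at pH 10 and read by fluorescence.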
Chain of Alpha-galactosidase (Coffea arabica) (Q42656 whole entry, looked up): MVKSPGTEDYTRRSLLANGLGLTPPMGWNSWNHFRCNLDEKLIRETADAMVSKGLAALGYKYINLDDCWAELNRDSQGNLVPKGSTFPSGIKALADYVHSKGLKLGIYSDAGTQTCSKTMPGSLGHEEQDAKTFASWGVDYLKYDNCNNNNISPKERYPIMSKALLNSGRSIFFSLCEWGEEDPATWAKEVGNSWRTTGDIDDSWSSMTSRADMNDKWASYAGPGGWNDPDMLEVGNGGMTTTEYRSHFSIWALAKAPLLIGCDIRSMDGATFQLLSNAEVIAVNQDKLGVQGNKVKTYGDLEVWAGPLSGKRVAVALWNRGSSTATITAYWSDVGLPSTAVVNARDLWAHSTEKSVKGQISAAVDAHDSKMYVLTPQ
(In general: Counterscreens check selectivity or assay interference.)

Test [7] is described as follows: Validation screen for inhibitors of Lassa infection (AID 463096; calls by dose curve; also: % is scaled to controls: 0 for no effect and ±100 for the full control effect).
For test [8], the target named is Alpha-galactosidase (Coffea arabica) (UniProt Q42656). Briefly: Counterscreen for Glucocerebrosidase Inhibitors: qHTS Assay for Coffee Bean alpha-Galactosidase at pH 4.5 (AID 957).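 Also: plate controls were enzyme alone for no effect and no enzyme for full effect.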 The method in brief: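 Coffee bean alpha-galactosidase 2 nM, substrate 4-MU-alpha-Gal 80 uM, pH 4.5 citrate/Tween-20, 20 min RT. Cpd titration 0.7 nM–77 uM. Stop pH 10, fluorescence 365/440 nm; Hill-equation AC50.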

A short description of test [9]: Quantitative high throughput screen for delayed death inhibitors of the malarial parasite plastid, 96 hour incubation (AID 488745). Also: potency is read from the fitted curve at half-maximal effect; nearly all actives have a fitted effect of over 70% in size. The method, boiled down:
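Infected erythrocytes were added to compound in Albumax-supplemented RPMI 1640 at 0.1% parasitemia and 2% hematocrit (final), incubated 96 h at 37 C under 5% CO2, then luciferase reagent was added and luminescence measured.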

Test [10] addresses Flap endonuclease 1 (Homo sapiens) (UniProt P39748). Briefly: qHTS Validation Assay for the Inhibitors of Human Flap endonuclease 1 (FEN1) (AID 488816). Also: % is scaled to controls: 0 for no effect and ±100 for the full control effect. The method, boiled down: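 Readings taken at 0 and 15 min after starting the reaction with 50 nM (final) substrate supplied the signal. Compounds had first sat with 10 nM FEN1 reagent for 15 min at room temperature. Values come from Hill-equation concentration-response fits.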

Test [11] addresses Chromobox protein homolog 1 (Homo sapiens) (UniProt P83916). As to the kind of experiment: qHTS Validation Assay for Inhibitors of HP1-beta Chromodomain Interactions with Methylated Histone Tails (AID 488953).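 Also: loss of AlphaScreen luminescence from HP1-beta binding biotinylated H3K9me3 peptide; % is scaled to controls: 0 for no effect and ±100 for the full control effect; nearly all actives have a fitted effect of over 50% in size.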 The method in brief:
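50 nM HP1-beta + 50 nM biotin-H3(1-18)K9me3, PBS pH 7.4, 0.01% Tween-20, 30 min RT; compound added, 30 min RT; AlphaScreen beads 10 ug/mL final, 30 min dark; luminescence read.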

The nature of test [12]: qHTS profiling of the MIPE4 collection as inhibitors of Plasmodium falciparum (DD2) proliferation (AID 743345; call rule not given here). Particulars: P. falciparum Dd2 in erythrocytes, SYBR Green DNA, 72 h; at 28.5 µM (top of the series) unless noted. The method in brief:
(§1)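 Erythrocytes infected with P. falciparum (0.3% parasitemia, 2.5% hematocrit) incubated with compounds 72 h at 37 C, 5% CO2. Lysis with saponin/Triton buffer containing SYBR Green I, overnight at room temperature in the dark; DNA fluorescence (485/535 nm) normalised to 0.29 uM artemisinin and DMSO.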

A short description of test [13]: qHTS profiling of the MIPE4 collection as inhibitors of Plasmodium falciparum (HB3) proliferation (AID 743347; call rule not given here;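 also: plate controls were DMSO vehicle wells for no effect and artemisinin wells for full effect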). Particulars: P. falciparum HB3 in erythrocytes, SYBR Green DNA, 72 h; at 28.5 µM (top of the series) unless noted. The method, boiled down:
as §1

The values that follow come from PubChem BioAssay (NCATS).

Records with an inconclusive call do not appear. The source made the active and inactive calls. Unless noted, calls follow the shape of the dose curve; as a rule, active = well fitted curve in the direction sought with a large enough effect; inconclusive = small, poorly fitted or top-dose-only effect, or another doubt; inactive = no such curve, though single readings can be large; an effect the other way counts as inactive or inconclusive.

Chain of Chromobox protein homolog 1 (Homo sapiens) (P83916 whole entry, looked up): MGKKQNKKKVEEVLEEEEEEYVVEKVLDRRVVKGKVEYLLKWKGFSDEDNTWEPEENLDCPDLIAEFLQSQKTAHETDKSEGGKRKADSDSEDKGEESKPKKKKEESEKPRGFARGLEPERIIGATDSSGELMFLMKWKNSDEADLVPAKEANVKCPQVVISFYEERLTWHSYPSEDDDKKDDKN
Chain of Flap endonuclease 1 (Homo sapiens) (P39748 whole entry, looked up): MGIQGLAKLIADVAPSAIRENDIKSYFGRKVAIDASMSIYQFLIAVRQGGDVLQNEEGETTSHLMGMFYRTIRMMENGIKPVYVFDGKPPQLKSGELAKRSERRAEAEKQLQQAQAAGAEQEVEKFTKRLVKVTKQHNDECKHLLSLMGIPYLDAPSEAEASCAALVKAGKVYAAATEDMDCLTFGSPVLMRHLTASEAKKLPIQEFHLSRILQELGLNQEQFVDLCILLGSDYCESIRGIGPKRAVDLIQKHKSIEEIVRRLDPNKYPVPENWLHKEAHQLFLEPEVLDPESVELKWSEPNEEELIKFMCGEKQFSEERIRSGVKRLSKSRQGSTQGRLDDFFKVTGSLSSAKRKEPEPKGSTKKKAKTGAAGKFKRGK

Regarding `Cc1cccc(/C=C/c2ccccc2)n1`, the compound was called inactive in test [1]. For the same compound, the Potency entry in test [2], in test [3], in test [4] and in test [5] was “inactive” each time.
`CC[C@H](NC(=O)c1c(C)c(-c2ccccc2)nc2ccccc12)c1ccccc1`: in test [6], the compound was called inactive. The Potency entry in [7], in test [2], in test [3], in [4] and in [5] was “inactive” in each case.
As to `O=Nc1ccc2oc(=O)ccc2c1`, the call in [1] was inactive. Besides, the Potency result in test [2], in [3], in test [4] and in test [5] was “inactive” each time.
With `NC(=O)C1=CN(C2OC(COP(=O)(O)OP(=O)(O)OC[C@H]3O[C@@H](n4cnc5c(N)ncnc54)[C@H](OP(=O)(O)O)[C@@H]3O)C(O)C2O)C=CC1` (some centres undefined), the compound was called inactive in [1]. Also, the Potency result in [2], in test [3], in test [4] and in [5] was “inactive” each time.
On to `Nc1nc2c(nc(Br)n2C2OC3COP(=O)(O)O[C@@H]3C2O)c(=O)[nH]1` (some centres undefined), for which the outcome in test [1] was inactive. The Potency result in [2], in test [3], in test [4] and in test [5] was “inactive” throughout.
Consider `Nc1nc(Nc2ccccc2)nc2c1ncn2[C@@H]1O[C@H](CO)[C@@H](O)[C@H]1O`, for which the call in test [1] was inactive. In addition, the Potency result in test [2], in test [3], in test [4] and in [5] was “inactive” each time.
For `C[C@H](Cc1ccccc1)Nc1ncnc2c1ncn2[C@@H]1O[C@H](CO)[C@@H](O)[C@H]1O`, the result in [1] was inactive. The Potency result in [2], in [3], in test [4] and in [5] was “inactive” each time.
With `CC(=O)SCC[N+](C)(C)C`, the outcome in test [8] and in test [6] was inactive. In addition, the Potency result in test [7], in [2], in [3], in test [4] and in [5] was “inactive” each time.
In the case of `CN1CCc2cccc3c2C1Cc1ccc(O)c(O)c1-3` (centres undefined), the Potency in test [9] was 2.94 µM (active). Moreover, the result in test [1] was inactive. For the same compound, the Potency entry in test [2], in test [3], in test [4] and in test [5] was “inactive” in each case.
With `CCCn1c(=O)c(C)cn2nc(N)nc12`, the result in [1] was inactive. In addition, the Potency result in test [2], in test [3], in test [4] and in [5] was “inactive” each time.
With `C[C@H](NC(=O)/C(C#N)=C/c1ccc(O)c(O)c1)c1ccccc1`, the call in [6] was inactive. The Potency result in test [7], in test [2], in test [3], in [4] and in [5] was “inactive” throughout.
In the case of `CN[C@H](CC(C)C)C(=O)N[C@H]1C(=O)N[C@@H](CC(N)=O)C(=O)N[C@@H]2C(=O)N[C@H]3C(=O)N[C@H](C(=O)N[C@H](C(=O)O)c4cc(O)cc(O)c4-c4cc3ccc4O)[C@H](O)c3ccc(c(Cl)c3)Oc3cc2cc(c3O[C@@H]2O[C@H](CO)[C@@H](O)[C@H](O)[C@@H]2O[C@H]2C[C@](C)(N)[C@H](O)[C@H](C)O2)Oc2ccc(cc2Cl)[C@H]1O`, the Potency entry in test [10], in test [11], in [2], in [3], in [4] and in [5] was “inactive” each time. The result in test [1] was inactive. In addition, the parasite growth remaining, % of DMSO control (lower = more inhibition) in test [12] came out at 104%. In test [13], this compound came in with a growth, % of control of 704%.
In the case of `Cc1nc2n(c(=O)c1CCN1CCC(c3noc4cc(F)ccc34)CC1)CCCC2O` (centres undefined), in test [1], the call was inactive. In addition, the Potency entry in [2], in test [3], in test [4] and in test [5] was “inactive” in each case.
Consider `OC[C@H]1O[C@@H](n2cnc3c(NC4CCCCC4)ncnc32)[C@H](O)[C@@H]1O`, for which, in test [1], the outcome was inactive. Also, the Potency result in test [2], in test [3], in [4] and in test [5] was “inactive” in each case.
Consider `CNc1ncnc2c1ncn2[C@@H]1O[C@H](CO)[C@@H](O)[C@H]1O`, for which the outcome in test [1] was inactive. In addition, the Potency entry in [2], in test [3], in test [4] and in test [5] was “inactive” throughout.
On to `CN1CC(O)C(O)C(O)C1CO` (centres undefined), for which the call in test [1] was inactive. The Potency entry in test [2], in [3], in test [4] and in test [5] was “inactive” throughout.
